High-throughput results deposited in PubChem by National Center for Advancing Translational Sciences (NCATS).
HttQ103 aggreg: reduces HttQ103-GFP aggregates in PC12 cells; Potency, µM (highest dose often 46.1 µM), most hits filed as inhibitors; PC12 HttQ103-GFP aggregates, Acumen cytometry, 40 h; AID 1688; hit rate 1.1% among 220,000; further: nearly all actives have a fitted effect of over 60% in size
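Aggregates are detected as GFP objects 1–25 µm with signal 6 STDEV over background in lysates of induced PC12 cells. These carry Huntingtin exon 1 with 103 glutamines fused to GFP under an ecdysone promoter; compounds titrated.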
ATXN viability: cell viability loss in ATXN counter-screen | S2 cells (HEK-293 line with an ATXN2-luciferase reporter) viability, CellTiter-Fluor protease fluorescence, 24 h | Potency, µM (series often up to 56.7 µM), actives largely listed as cytotoxic | hit rate 0.49% among 400,000 | AID 651635; further: nearly all actives have a fitted effect of over 40% in size
ATXN2 expr inh: ATXN2 expression inhibition. HEK-293 ATXN2-luciferase reporter, luminescence, 24 h. Potency, µM (doses to about 57 µM), usual class: inhibitors. hit rate 0.72% among 360,000. AID 1745845; further: nearly all actives have a fitted effect of over 55% in size
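qHTS (up to 57 uM final) was run with 24 h compound exposure of reporter cells at 37 °C. Each well was multiplexed: SteadyGlo luminescence measured ATXN2-luciferase expression after a fluorogenic Gly-Phe-AFC viability readout (25 uM final).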
HTT ATP protect: protects HTT-Q103 PC12 cells, measured by ATP; PC12 HTT-Q103 induced, cytoprotection, ATP luminescence, 40 h; Potency, µM (doses to about 56.4 µM), usual class: activators; hit rate 0.14% among 230,000; AID 1471; further: nearly all actives have a fitted effect of over 45% in size
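PC12 cells stably carrying ecdysone-inducible Htt exon 1 (Q103)–GFP were induced with 100 nM tebufenozide (final) alongside library compounds in a dose series. Cytoprotection was scored as retained ATP by ATPlite luminescence.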
HepG2 tox-1: HepG2 cytotoxicity, counter-screen for TGF-b inhibitors. HepG2 CAGA-GFP viability, ATP luminescence, 18 h. hit rate 0.76% among 410,000. Potency, µM (doses to about 46.1 µM), hits mostly cytotoxic
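HepG2 CAGA-GFP cells (1000/well, DMEM with 1% FBS) received compound, then TGF-beta at 500 pg/mL final, and were incubated 18 hours at 37 degrees C. Viability was read by CellTiter-Glo luminescence. Media-only wells were set as complete cell-killing and DMSO as no toxicity.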
TGFb SMAD3 inh: TGF-b pathway inhibition; HepG2 CAGA-GFP TGF-b/SMAD3 reporter, GFP fluorescence, 18 h; TGF-beta stimulated, 500 pg/mL final; Potency, µM (doses to about 46.1 µM), hits mostly inhibitors; hit rate 1.2% among 410,000; further: nearly all actives have a fitted effect of over 65% in size
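HEPG2 CAGA-GFP reporter cells (1000/well, DMEM with 1% FBS) received compounds, then recombinant TGF-beta at 500 pg/mL final for 18 hours at 37 degrees C. Per-cell GFP summed per well was normalised to unstimulated and stimulated DMSO controls before curve fitting.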
TGFb CAGA inh: TGF-b pathway inhibition, cherry-pick retest; hit rate 63% among 1,600; HepG2 CAGA-GFP TGF-b reporter, GFP fluorescence, 18 h; cells stimulated with TGF-beta, 500 pg/mL; shares compounds with TGFb SMAD3 inh; Potency, µM (top dose mostly 46.1 µM), most hits filed as inhibitors; further: nearly all actives have a fitted effect of over 65% in size
HepG2 tox-2: HepG2 cytotoxicity, TGF-b inhibitor counterscreen; shares compounds with TGFb SMAD3 inh; HepG2 CAGA-GFP viability, ATP luminescence, 18 h; cells stimulated with TGF-beta, 500 pg/mL; Potency, µM (highest dose often 46.1 µM), hits mostly inhibitors; hit rate 27% among 1,600; AID 720535; further: nearly all actives have a fitted effect of over 70% in size
CCL64 TGFb inh: TGF-b inhibition, CCL64 orthogonal assay; shares compounds with TGFb SMAD3 inh; CCL64 CAGA-GFP reporter, TGF-b stimulated, GFP fluorescence, 18 h; Potency, µM (titrated, usually from 46.1 µM), most hits filed as inhibitors; hit rate 41% among 1,600; AID 720536; further: nearly all actives have a fitted effect of over 65% in size
COP TGFb inh: validation of TGF-b inhibitors in HepG2 COP promoter reporter; shares compounds with TGFb SMAD3 inh; HepG2 COP-GFP TGF-b reporter, GFP fluorescence, 18 h; cells stimulated by added recombinant TGF-beta; Potency, µM (series often up to 46.1 µM), most hits filed as inhibitors; hit rate 3% among 1,600; AID 720537; further: nearly all actives have a fitted effect of over 70% in size
A number is an active result; [ ] = another dose, or the depositor's remark. Most compounds without a hit are left out; they make up all but 2.8% or so of the library. The call rests on the fitted dose curve; in most records, active means well fitted curve in the direction sought with a large enough effect; inconclusive means small, poorly fitted or top-dose-only effect, or another doubt; inactive means no such curve, though single readings can be large; an effect the other way counts as inactive or inconclusive.

Results for CCOC(=O)N1CCN(c2nc(CN3CCCCC3CCO)nc3c(C)cccc23)CC1 (stereo unspecified) ?
ATXN viability: inactive

Results for COc1ccc(C2CC(c3c(-c4ccccc4)c4cc(Cl)ccc4[nH]c3=O)=NN2S(C)(=O)=O)cc1OC (stereo unspecified) ?
HttQ103 aggreg: inactive; ATXN viability: inactive; ATXN2 expr inh: inactive; HTT ATP protect: inactive[10 µM]; HepG2 tox-1: inactive; TGFb SMAD3 inh: 8.9µM; TGFb CAGA inh: inconclusive; HepG2 tox-2: inactive; CCL64 TGFb inh: inconclusive; COP TGFb inh: inactive

How did NC1=NC[C@@H](Cc2ccc(O)cc2)N1CCC12CC3CC(CC(C3)C1)C2 do in these assays?
ATXN viability: inconclusive; ATXN2 expr inh: inconclusive; HepG2 tox-1: inactive; TGFb SMAD3 inh: 10µM; TGFb CAGA inh: inactive; HepG2 tox-2: inactive; CCL64 TGFb inh: inactive; COP TGFb inh: inactive

What do the screens show for `Cc1ccc(OCCCN2C(=O)C(=O)c3cc(C)ccc32)cc1`?
HttQ103 aggreg: inactive[9.22 µM]; ATXN viability: inconclusive; ATXN2 expr inh: inactive; HTT ATP protect: inactive[10 µM]; HepG2 tox-1: inactive; TGFb SMAD3 inh: inactive

How did C[C@@H](C(=O)O)c1ccc(-c2ccccc2)c(F)c1 do in these assays?
HttQ103 aggreg: inactive; HTT ATP protect: inactive

What do the screens show for `COc1ccc(Cc2c(-c3ccco3)nc3c(C)cc(Br)cn23)c(C)c1`?
ATXN viability: inconclusive; ATXN2 expr inh: inactive; HepG2 tox-1: inactive; TGFb SMAD3 inh: inconclusive

What do the screens show for `COC(=O)NC(CC(C)=O)c1cccs1` (stereo unspecified)?
HTT ATP protect: inactive[10 µM]

What do the screens show for `O=C(COC(=O)CC(c1ccccc1)c1ccccc1)NCc1ccc(Cl)cc1`?
HttQ103 aggreg: inactive; ATXN viability: inactive; ATXN2 expr inh: inactive; HTT ATP protect: inconclusive; HepG2 tox-1: inactive; TGFb SMAD3 inh: 11µM; TGFb CAGA inh: inconclusive; HepG2 tox-2: inconclusive; CCL64 TGFb inh: inconclusive; COP TGFb inh: inactive

Results for Fc1ccc(-n2nnc(-c3cccnc3)n2)cc1 ?
HttQ103 aggreg: inactive[9.22 µM]; ATXN viability: inactive; ATXN2 expr inh: inactive; HTT ATP protect: inactive[10 µM]; HepG2 tox-1: inactive; TGFb SMAD3 inh: inactive

How did COc1ccc(-c2c(C(F)(F)F)[nH]n3c(=O)cc(-c4ccccc4)nc23)cc1 do in these assays?
HttQ103 aggreg: inactive[9.22 µM]; ATXN2 expr inh: inactive; HTT ATP protect: inactive[10 µM]; HepG2 tox-1: inactive; TGFb SMAD3 inh: inconclusive; TGFb CAGA inh: 16µM; HepG2 tox-2: 16µM; CCL64 TGFb inh: 8.2µM; COP TGFb inh: inactive

Results for COc1ccc(OCC(O)Cn2c(=N)n(CCN3CCCCC3)c3ccccc32)cc1 (stereo unspecified) ?
HttQ103 aggreg: inactive; ATXN viability: inconclusive; ATXN2 expr inh: inactive; HTT ATP protect: inactive; HepG2 tox-1: inactive; TGFb SMAD3 inh: inconclusive
